A structure can be active in one record and inactive in another. Active and inactive are the calls of the source. Rule for the calls: active = hit-call score of the fitted dose curve at least 0.9, where 1 is the maximum; inactive = score below 0.9.

This assay can be described thus: ATG_VDRE_CIS: Attagene CIS-FACTORIAL HepG2 Assay for human Vitamin D Receptor Element (VDRE) (AID 2282968). Particulars: HepG2 VDRE cis-reporter transcription, actives raise or lower the signal. The procedure:
ATG_CIS is a cell-based, multiplexed-readout assay that uses HepG2, a human liver cell line, with measurements taken at 24 hours after chemical dosing in a 24-well plate.ATG_VDRE_CIS is one of 52 assay component(s) measured or calculated from the ATG_CIS assay. It is designed to make measurements of mRNA induction, a form of inducible reporter, as detected with fluorescence intensity signals by Reverse transcription polymerase chain reaction (RT-PCR) and Capillary electrophoresis technology.Data from the assay component ATG_VDRE_CIS was analyzed into 1 assay endpoint. This assay endpoint, ATG_VDRE_CIS, was analyzed with bidirectional fitting relative to DMSO as the negative control and baseline of activity. Using a type of inducible reporter, measures of mRNA for gain or loss-of-signal activity can be used to understand the reporter gene at the transcription factor-level as they relate to the gene VDR. Furthermore, this assay endpoint can be referred to as a primary readout, because this assay has produced multiple assay endpoints where this one serves a reporter gene function. To generalize the intended target to other relatable targets, this assay endpoint is annotated to the nuclear receptor intended target family, where the subfamily is non-steroidal.
Human liver HepG2 cells are transiently transfected with multiple reporter transcription units (MRTUs) in 6-well plates using FuGene 6 reagent (Roche; 3 ml FuGene/1 mg DNA). The MRTU constructs are regulated by a cis-regulating element (promoter). […] A major difference between the CIS and TRANS system is that in CIS activities of endogenous TFs are measured, whereas the TRANS assay evaluates changes in activities of exogenous, chimeric NR-Gal4 proteins. […] At the end of 24 hour incubation, total RNA was isolated using TriZol reagent (Invitrogen). The isolated RNA is then reverse-transcribed using oligo(dT) primer and Mo-MLV reverse transcriptase (Invitrogen) with DNAse I (Ambion) treatment for 30 min. The one-tenth of the produced cDNA was amplified by PCR using Taq DNA polymerase (Invitrogen) and two reporter sequence-specific primers. The PCR products were fluorescently labeled by primer extension with 6-arboxyfluorescein (6-FAM) 5'-labeled reporter sequence-specific primer (2 min at 95 C, 20 s at 68 C and 10 min at 72 C) and these products were digested with 5U of HpaI (New England Biolabs) for 2h at 37 C. The fragments were purified using Qiaquick PCR columns (Qiagen), analyzed on an ABI 3130xL genetic analyzer (Applied Biosystems) with peak positions identified by using a set of X-rhodamine (ROX)-labeled MapMarker1000 molecular weight standards (BioVentures). The raw capillary electrophoresis data was processed using Attagraph software (Attagene).
Turning to `ClCCCCl`, the compound was classed as inactive.

Regarding `CCCSP(=S)(OCC)Oc1ccc(Cl)cc1Cl` (stereo not given), the compound was called inactive.

In the case of `C[C@]12CC[C@@H](O)C[C@@H]1CC[C@@H]1[C@@H]2CC[C@]2(C)C(=O)CC[C@@H]12`, the result was inactive.

By AC50 is commonly meant the midpoint of the concentration-response curve, whichever way the signal moves. For `C=CC(=O)[O][Sn]([CH2]CCC)([CH2]CCC)[CH2]CCC`, the AC50 is 0.266 µM (active).

Turning to `C=CC(Cl)CCl` (stereo not given), the result was inactive.

For `[Cl][Sn]([c]1ccccc1)([c]1ccccc1)[c]1ccccc1`, the AC50 was 0.24 µM (active).

As for `Brc1ccc(Oc2c(Br)cc(Br)cc2Br)c(Br)c1`, the compound was called inactive.

Turning to `CCNc1nc(NCC)nc(SC)n1`, the call was inactive.

For the compound `N#CCCC(Br)(C#N)CBr` (stereo not given), the AC50 was 43.9 µM (active).

Take `O=[N+]([O-])c1c2ccccc2cc2ccccc12`: the compound was called inactive.

`ClCc1ccccc1Cl`: the AC50 is 100 µM (active).

Regarding `CC(C)(C)c1ccc(CCOc2ncnc3ccccc23)cc1`, the outcome was inactive.

For the compound `O=C=Nc1ccc(Cl)cc1`, the compound was classed as inactive.

Regarding `CCOP(=S)(OCC)SCS(=O)(=O)C(C)(C)C`, the result was inactive.

Turning to `CC(C)[C@H](C(=O)OC(C#N)c1cccc(Oc2ccccc2)c1)c1ccc(OC(F)F)cc1` (stereo not given in full), the AC50 is 1.08 µM (active).

For the compound `N#Cc1ccncc1`, the result was inactive.

Regarding `O=C(NC(=O)c1c(F)cccc1F)Nc1cc(Cl)c(OC(F)(F)C(F)C(F)(F)F)cc1Cl` (stereo not given), the outcome was inactive.

With `CCCCN(CCCC)C(=S)S`, the AC50 was 24.3 µM (active).

`CC(C)=CC1C(C(=O)OCc2cccc(Oc3ccccc3)c2)C1(C)C` (stereo not given): the compound was called inactive.

Turning to `O=C(Cc1ccccc1)OCCc1ccccc1`, the compound was called inactive.

Regarding `CN(N=O)C(N)=O`, the compound was classed as inactive.

Take `C[C@H]1C(=O)O[C@@H]2CCN3CC=C(COC(=O)[C@](C)(O)[C@]1(C)O)[C@H]23`: the outcome was inactive.

`N#Cc1cccnc1`: the compound was classed as inactive.

On to `O=C(CCl)NCO`, for which the compound was classed as inactive.

As for `Cc1cc(Cl)ccc1O`, the compound was classed as inactive.

`O=S(=O)(C(Cl)(Cl)Cl)C(Cl)(Cl)Cl`: the concentration at half-maximal activity (AC50) was 16.7 µM (active).

Take `CC1(C)[C@H](C(=O)O[C@H](C#N)c2cccc(Oc3ccccc3)c2)[C@@H]1/C=C(\Cl)C(F)(F)F`: the AC50 is 0.502 µM (active) and the call was inactive.

`CCOC(=O)OC1=C(c2cc(C)ccc2C)C(=O)NC12CCC(OC)CC2` (stereo not given): the compound was called inactive.

On to `C=CCCl`, for which the result was inactive.

On to `Cc1ccccc1OP(=O)(Oc1ccccc1)Oc1ccccc1`, for which the AC50 was 1.25 µM (active).

Consider `O=[N+]([O-])c1ccc(Nc2ccccc2)cc1`, for which the AC50 was 19.2 µM (active).

For `N#Cc1ccccc1Cl`, the outcome was inactive.

In the case of `CCCCS(=O)(=O)Cl`, the result was inactive.

For `N#CS`, the outcome was inactive.

As to `C=CCOC(F)(C(F)(F)F)C(F)(F)F`, the call was inactive.

Regarding `[F][Sn]([c]1ccccc1)([c]1ccccc1)[c]1ccccc1`, the AC50 was 0.332 µM (active).

Take `CC(C)(c1ccccc1)c1cc(-n2nc3ccccc3n2)c(O)c(C(C)(C)c2ccccc2)c1`: the compound was called inactive.

Take `CCCCC(CC)COC(=O)Cl` (stereo not given): the outcome was inactive.

For `Cc1cccc(N=Nc2ccc(N(C)C)cc2)c1`, the AC50 was 19.8 µM (active).

Source of the values: PubChem BioAssay (EPA / NIEHS).
